The text below walks through data of PubChem BioAssay (EPA / NIEHS).

SMILES strings stand for the structures. Active and inactive are the calls of the source. Rule for the calls: active = hit-call score of the fitted dose curve at least 0.9, where 1 is the maximum; inactive = score below 0.9.

Holding throughout (details): mRNA level, 48 h; actives raise or lower the signal
Read-out in one test: MYC, MYC (gene 4609)
Kind of test: LTEA_HepaRG_MYC: Life Technologies and Expression Analysis (LTEA) Assay for MYC using HepaRG (AID 2283518). In outline:
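Cells are thawed, plated and cultured 48 h, then treated for 48 h with test chemicals (eight half-log concentrations from 100 uM, 0.5% DMSO vehicle). RNA is isolated and MYC expression quantified by qRT-PCR against three housekeeping genes.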

Read-out in test [1]: Paternally Expressed 10 (PEG10), PEG10 (gene 23089)
Kind of test: LTEA_HepaRG_PEG10: Life Technologies and Expression Analysis (LTEA) Assay for Paternally Expressed 10 (PEG10) using HepaRG (AID 2283520). Put shortly: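 HepaRG, 48 h post-plating → serum-free induction medium → 48 h chemical exposure (duplicate, 8-pt, max 100 uM, half-log, 0.5% DMSO) → lysis in RLT → TaqMan qRT-PCR for PEG10, ACTB/GAPDH/POLR2A normalisation.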

Read-out in test [2]: Nuclear factor NF-kappa-B p105 subunit (Homo sapiens) (UniProt P19838)
Kind of test: LTEA_HepaRG_NFKB1: Life Technologies and Expression Analysis (LTEA) Assay for Nuclear Factor Kappa B Subunit 1 (NFKB1) using HepaRG (AID 2283521). Put shortly:
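NFKB1 transcript was measured by TaqMan qRT-PCR on Fluidigm arrays, normalised to three housekeeping genes and fitted in both directions against 0.5% DMSO. HepaRG cells were dosed in duplicate for 48 h in serum-free induction medium, eight half-log steps from 100 uM.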

Read-out in test [3]: Protein phosphatase 2A (PPP2R4), PTPA (gene 5524)
Kind of test: LTEA_HepaRG_PPP2R4: Life Technologies and Expression Analysis (LTEA) Assay for Protein phosphatase 2A (PPP2R4) using HepaRG (AID 2283522). Put shortly:
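Readout is PPP2R4 transcript level by microfluidic qRT-PCR after 48 h chemical treatment of human HepaRG liver cells. Concentrations spanned 100 uM downward in half-log steps; gain or loss of signal was fitted relative to DMSO.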

Read-out in test [4]: Phosphatase and tensin (PTEN), PTEN (gene 5728)
Kind of test: LTEA_HepaRG_PTEN: Life Technologies and Expression Analysis (LTEA) Assay for Phosphatase and tensin (PTEN) using HepaRG (AID 2283523). In outline: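 Differentiated human HepaRG cells, plated 48 h then switched to serum-free induction medium, were exposed in duplicate for 48 h to eight half-log concentrations up to 100 uM in 0.5% DMSO. PTEN mRNA measured by TaqMan qRT-PCR, normalized to ACTB/GAPDH/POLR2A, bidirectional fit versus DMSO.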

Read-out in test [5]: solute carrier (SLC22A1), SLC22A1 (gene 6580)
Put plainly: LTEA_HepaRG_SLC22A1: Life Technologies and Expression Analysis (LTEA) Assay for solute carrier (SLC22A1) using HepaRG (AID 2283524). In outline: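 Human HepaRG cells were plated 48 h, switched to serum-free induction medium, then exposed in duplicate for 48 h to 8-point half-log series from 100 uM in 0.5% DMSO. SLC22A1 mRNA measured by qRT-PCR, normalized to ACTB/GAPDH/POLR2A, fitted bidirectionally versus DMSO.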

Read-out in test [6]: Pyruvate Dehydrogenase Kinase 4 (PDK4), PDK4 (gene 5166)
Kind of test: LTEA_HepaRG_PDK4: Life Technologies and Expression Analysis (LTEA) Assay for Pyruvate Dehydrogenase Kinase 4 (PDK4) using HepaRG (AID 2283525). In outline:
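Differentiated human HepaRG cells, pre-cultured 48 h, were exposed in duplicate for 48 h in serum-free induction medium to eight half-log concentrations up to 100 uM in 0.5% DMSO. PDK4 mRNA was quantified by qRT-PCR, normalized to ACTB, GAPDH and POLR2A, bidirectional fitting versus DMSO.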

Read-out in test [7]: NAD(P)H dehydrogenase [quinone] 1 (NQO1), NQO1 (gene 1728)
Put plainly: LTEA_HepaRG_NQO1: Life Technologies and Expression Analysis (LTEA) Assay for NAD(P)H dehydrogenase [quinone] 1 (NQO1) using HepaRG (AID 2283526). Put shortly:
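HepaRG, 48 h post-plating → serum-free induction medium → test chemical 48 h (duplicate, 100 uM top, half-log x8, 0.5% DMSO) → RNA isolation → qRT-PCR, ACTB/GAPDH/POLR2A normalization; bidirectional curve fit vs DMSO baseline.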

Read-out in test [8]: Nuclear factor erythroid 2-related factor 2 (Homo sapiens) (UniProt Q16236)
Put plainly: LTEA_HepaRG_NFE2L2: Life Technologies and Expression Analysis (LTEA) Assay for Nuclear factor erythroid 2-related factor 2 (NFE2L2) Transcription Factor using HepaRG (AID 2283527). In outline: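 Differentiated human HepaRG cells in serum-free induction medium were exposed for 48 h to eight concentrations (top 100 uM, half-log dilutions, 0.5% DMSO), in duplicate. NFE2L2 mRNA was quantified by TaqMan qRT-PCR, normalized to ACTB, GAPDH and POLR2A, with bidirectional fitting versus DMSO.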

Read-out in test [9]: succinate dehydrogenase complex iron sulfur subunit B (SDHB), SDHB (gene 6390)
Put plainly: LTEA_HepaRG_SDHB: Life Technologies and Expression Analysis (LTEA) Assay for succinate dehydrogenase complex iron sulfur subunit B (SDHB) using HepaRG (AID 2283528). In outline: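 SDHB transcript level read by TaqMan qRT-PCR, housekeeping-normalised (ACTB, GAPDH, POLR2A), after 48 h chemical treatment of plated HepaRG cells; eight concentrations top 100 uM, half-log steps, 0.5% DMSO, duplicates; fitted both directions against DMSO.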

Read-out in test [10]: Signal transducer and activator of transcription 3 (Homo sapiens) (UniProt P40763)
Put plainly: LTEA_HepaRG_STAT3: Life Technologies and Expression Analysis (LTEA) Assay for Signal transducer and activator of transcription (STAT3) using HepaRG (AID 2283529). Put shortly:
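Differentiated human HepaRG cells in serum-free induction medium were exposed in duplicate for 48 h to eight half-log concentrations up to 100 uM in 0.5% DMSO. STAT3 mRNA was quantified by TaqMan qRT-PCR, normalized to ACTB, GAPDH and POLR2A, and fitted bidirectionally against DMSO.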

Read-out in test [11]: solute carrier (SLCO1B1), SLCO1B1 (gene 10599)
Kind of test: LTEA_HepaRG_SLCO1B1: Life Technologies and Expression Analysis (LTEA) Assay for solute carrier (SLCO1B1) using HepaRG (AID 2283530). Put shortly: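 Gain or loss of SLCO1B1 mRNA is fitted against the 0.5% DMSO vehicle in human HepaRG liver cells treated 48 h at up to 100 uM in half-log steps. Expression comes from qRT-PCR normalized to endogenous controls.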

Read-out in test [12]: sulfotransferase 2A1 (SULT2A1), SULT2A1 (gene 6822)
Put plainly: LTEA_HepaRG_SULT2A1: Life Technologies and Expression Analysis (LTEA) Assay for sulfotransferase 2A1 (SULT2A1) using HepaRG (AID 2283531). Put shortly:
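Cells were plated and cultured 48 h, switched to serum-free induction medium, then dosed in duplicate for 48 h (8 concentrations, max 100 uM). RNA was isolated and SULT2A1 expression measured by qRT-PCR; gain or loss of signal fitted relative to DMSO.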

Read-out in test [13]: Transforming Growth Factor (TGFA), TGFA (gene 7039)
Put plainly: LTEA_HepaRG_TGFA: Life Technologies and Expression Analysis (LTEA) Assay for Transforming Growth Factor (TGFA) using HepaRG (AID 2283532). In outline:
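Differentiated human HepaRG cells, plated 48 h then switched to serum-free induction medium, were exposed in duplicate for 48 h to 8-point half-log series from 100 uM in 0.5% DMSO. TGFA mRNA measured by qRT-PCR, normalized to ACTB/GAPDH/POLR2A, bidirectional fit versus DMSO.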

Read-out in test [14]: Transforming Growth Factor (TGFB1), TGFB1 (gene 7040)
Put plainly: LTEA_HepaRG_TGFB1: Life Technologies and Expression Analysis (LTEA) Assay for Transforming Growth Factor (TGFB1) Transporter using HepaRG (AID 2283533). In outline:
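Expression change of TGFB1 in human HepaRG cells is measured after a 48 h chemical exposure, up to 100 uM in 0.5% DMSO vehicle. Curves are fitted in both directions relative to the DMSO baseline.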

Read-out in the next test: TIMP1, TIMP1 (gene 7076)
Kind of test: LTEA_HepaRG_TIMP1: Life Technologies and Expression Analysis (LTEA) Assay for TIMP1 using HepaRG (AID 2283534).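 Note: TaqMan qRT-PCR signal normalized to ACTB GAPDH and POLR2A housekeeping genes.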 In outline: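 We dosed human liver HepaRG cultures for 48 hours with up to 100 uM test chemical and measured TIMP1 expression by qRT-PCR. Activity in either direction is fitted relative to the 0.5% DMSO vehicle.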

Read-out in test [15]: Tumor necrosis factor receptor 1 (TNFRSF1A), TNFRSF1A (gene 7132)
Put plainly: LTEA_HepaRG_TNFRSF1A: Life Technologies and Expression Analysis (LTEA) Assay for Tumor necrosis factor receptor 1 (TNFRSF1A) using HepaRG (AID 2283535). Put shortly: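 Expression of TNFRSF1A in human HepaRG liver cells was measured by qRT-PCR 48 h after chemical dosing (maximum 100 uM). Bidirectional curve fitting used 0.5% DMSO as baseline.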

Read-out in test [16]: Thyroid Hormone Responsive (THRSP), THRSP (gene 7069)
Put plainly: LTEA_HepaRG_THRSP: Life Technologies and Expression Analysis (LTEA) Assay for Thyroid Hormone Responsive (THRSP) using HepaRG (AID 2283536). In outline:
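Differentiated human HepaRG cells were exposed in duplicate for 48 h in serum-free induction medium to eight concentrations (top 100 uM, half-log steps, 0.5% DMSO). Expression was quantified by TaqMan qRT-PCR, normalized to ACTB, GAPDH and POLR2A, with bidirectional fitting against DMSO.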

Read-out in test [17]: matrix metalloproteinase-3 (MMP3), MMP3 (gene 4314)
Put plainly: LTEA_HepaRG_MMP3: Life Technologies and Expression Analysis (LTEA) Assay for matrix metalloproteinase-3 (MMP3) using HepaRG (AID 2283519). In outline: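 Differentiated human HepaRG cells, plated 48 h on collagen I, were exposed in duplicate for 48 h in serum-free induction medium to eight half-log concentrations up to 100 uM in 0.5% DMSO. MMP3 mRNA was quantified by TaqMan qRT-PCR, normalised to ACTB, GAPDH and POLR2A.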

Read-out in test [18]: Cellular tumor antigen p53 (Homo sapiens) (UniProt P04637)
Kind of test: LTEA_HepaRG_TP53: Life Technologies and Expression Analysis (LTEA) Assay for Tumor Protein P53 (TP53) using HepaRG (AID 2283537). In outline:
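TP53 transcript measured by qRT-PCR, normalized to three housekeeping genes, after 48 h treatment of human HepaRG cultures with chemicals from 100 uM downward in half-log steps (0.5% DMSO vehicle, serum-free induction medium). Up- or down-regulation fitted against DMSO.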

Chain of Signal transducer and activator of transcription 3 (Homo sapiens) (P40763 whole entry, looked up): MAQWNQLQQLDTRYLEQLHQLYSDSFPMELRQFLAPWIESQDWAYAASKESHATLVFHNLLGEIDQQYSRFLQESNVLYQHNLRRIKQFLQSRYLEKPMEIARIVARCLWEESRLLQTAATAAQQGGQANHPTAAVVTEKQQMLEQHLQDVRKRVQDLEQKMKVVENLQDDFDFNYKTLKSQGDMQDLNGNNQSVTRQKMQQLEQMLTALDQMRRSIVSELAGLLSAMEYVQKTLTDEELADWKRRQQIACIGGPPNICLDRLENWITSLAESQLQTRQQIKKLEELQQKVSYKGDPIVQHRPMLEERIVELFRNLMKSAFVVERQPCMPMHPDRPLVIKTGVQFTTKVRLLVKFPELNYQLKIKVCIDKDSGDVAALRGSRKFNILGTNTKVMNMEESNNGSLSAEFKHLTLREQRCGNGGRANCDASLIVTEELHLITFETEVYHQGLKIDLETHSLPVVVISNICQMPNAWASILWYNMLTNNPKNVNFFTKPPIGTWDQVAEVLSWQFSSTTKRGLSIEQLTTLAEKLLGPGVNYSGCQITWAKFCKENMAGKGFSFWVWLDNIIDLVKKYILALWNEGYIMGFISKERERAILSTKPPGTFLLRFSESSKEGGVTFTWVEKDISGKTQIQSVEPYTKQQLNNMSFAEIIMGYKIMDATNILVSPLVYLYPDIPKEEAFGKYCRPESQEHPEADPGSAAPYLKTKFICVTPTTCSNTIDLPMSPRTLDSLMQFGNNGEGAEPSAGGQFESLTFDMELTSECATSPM
Chain of Nuclear factor erythroid 2-related factor 2 (Homo sapiens) (Q16236 whole entry, looked up): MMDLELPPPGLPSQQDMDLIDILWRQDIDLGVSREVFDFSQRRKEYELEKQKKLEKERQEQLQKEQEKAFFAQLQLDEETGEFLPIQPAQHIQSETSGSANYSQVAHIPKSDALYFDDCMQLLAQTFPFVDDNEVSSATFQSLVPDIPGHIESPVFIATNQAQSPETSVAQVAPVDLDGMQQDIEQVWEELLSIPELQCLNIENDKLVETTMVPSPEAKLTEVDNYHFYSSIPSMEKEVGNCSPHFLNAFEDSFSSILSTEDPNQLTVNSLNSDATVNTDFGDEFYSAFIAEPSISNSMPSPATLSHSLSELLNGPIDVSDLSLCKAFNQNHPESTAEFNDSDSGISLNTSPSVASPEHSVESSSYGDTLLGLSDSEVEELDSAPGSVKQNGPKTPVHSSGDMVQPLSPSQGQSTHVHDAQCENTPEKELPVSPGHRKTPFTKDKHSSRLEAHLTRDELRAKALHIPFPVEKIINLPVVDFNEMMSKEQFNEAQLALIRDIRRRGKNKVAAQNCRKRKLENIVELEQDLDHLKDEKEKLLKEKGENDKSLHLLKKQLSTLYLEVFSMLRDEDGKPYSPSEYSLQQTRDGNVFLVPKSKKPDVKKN
Chain of Nuclear factor NF-kappa-B p105 subunit (Homo sapiens) (P19838 whole entry, looked up): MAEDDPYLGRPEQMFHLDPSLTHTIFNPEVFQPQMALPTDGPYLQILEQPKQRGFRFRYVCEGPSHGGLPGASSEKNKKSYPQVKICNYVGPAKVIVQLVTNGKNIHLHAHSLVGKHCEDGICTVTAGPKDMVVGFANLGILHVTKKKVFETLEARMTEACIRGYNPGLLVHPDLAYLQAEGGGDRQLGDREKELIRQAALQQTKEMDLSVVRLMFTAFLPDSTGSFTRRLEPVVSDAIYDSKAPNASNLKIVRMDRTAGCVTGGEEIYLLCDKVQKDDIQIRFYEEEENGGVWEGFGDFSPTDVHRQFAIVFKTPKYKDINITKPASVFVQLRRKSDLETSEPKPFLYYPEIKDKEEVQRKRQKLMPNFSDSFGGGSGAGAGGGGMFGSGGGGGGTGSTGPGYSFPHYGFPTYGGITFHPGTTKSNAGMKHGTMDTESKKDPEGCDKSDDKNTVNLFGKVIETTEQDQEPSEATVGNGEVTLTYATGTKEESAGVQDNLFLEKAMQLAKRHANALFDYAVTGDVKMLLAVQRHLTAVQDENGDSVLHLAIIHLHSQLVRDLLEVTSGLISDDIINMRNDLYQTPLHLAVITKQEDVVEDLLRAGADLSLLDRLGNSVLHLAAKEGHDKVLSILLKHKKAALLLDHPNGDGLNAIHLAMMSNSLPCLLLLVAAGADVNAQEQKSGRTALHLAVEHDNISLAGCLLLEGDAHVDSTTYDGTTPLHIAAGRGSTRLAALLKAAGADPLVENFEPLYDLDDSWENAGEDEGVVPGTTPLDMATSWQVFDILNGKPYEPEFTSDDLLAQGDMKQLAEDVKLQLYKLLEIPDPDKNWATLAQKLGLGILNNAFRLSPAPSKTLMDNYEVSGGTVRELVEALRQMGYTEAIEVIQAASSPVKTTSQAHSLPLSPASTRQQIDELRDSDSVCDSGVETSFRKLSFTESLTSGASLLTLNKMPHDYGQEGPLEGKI
Chain of Cellular tumor antigen p53 (Homo sapiens) (P04637 whole entry, looked up): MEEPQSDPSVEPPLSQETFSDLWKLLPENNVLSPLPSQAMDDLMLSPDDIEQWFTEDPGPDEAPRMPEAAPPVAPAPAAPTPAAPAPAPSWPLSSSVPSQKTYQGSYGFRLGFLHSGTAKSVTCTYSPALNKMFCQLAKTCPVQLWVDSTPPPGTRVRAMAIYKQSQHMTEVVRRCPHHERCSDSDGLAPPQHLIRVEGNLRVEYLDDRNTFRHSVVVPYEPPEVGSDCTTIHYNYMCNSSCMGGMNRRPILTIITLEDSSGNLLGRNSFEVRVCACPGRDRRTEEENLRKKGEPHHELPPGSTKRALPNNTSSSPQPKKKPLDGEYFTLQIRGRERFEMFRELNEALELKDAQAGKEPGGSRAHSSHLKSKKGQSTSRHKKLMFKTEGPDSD

On to `CCN(CC)CCOc1ccc(C(=C(Cl)c2ccccc2)c2ccccc2)cc1`, for which the AC50 with MYC, MYC (gene 4609) was 56.1 µM (active); in test [2], 77.1 µM (active); in [4], 78.5 µM (active); in test [5], 17.1 µM (active); in [6] it was 42 µM (active); in test [8] it was 77.7 µM (active). Also, the AC50 was 78.1 µM (active) in test [9]; 78.6 µM (active) in test [10]; 13.3 µM (active) in test [11]; 79.3 µM (active) in test [12]; 42 µM (active) in test [13]; 42 µM (active) in [14]. Besides, the outcome in test [1] was “inactive”; in test [3], “inactive”; in test [7] it was “inactive”; with TIMP1, TIMP1 (gene 7076), “inactive”; in test [15], “inactive”; in test [16], “inactive”.
Turning to `CC(N)=O`, the outcome with MYC, MYC (gene 4609) is “inactive”; in test [17], “inactive”; in test [1] it was “inactive”; in [3], “inactive”; in test [5], “inactive”; in test [6], “inactive”. In addition, the result in test [7], in test [8], in [9], in test [10], in test [11] and in test [12] was inactive. For the same compound, the result in test [13], in test [14] and in [16] was inactive. In test [15], the AC50 is 0.243 µM (active).
For `COc1ccc(C(=O)Nc2nc3ccccc3c(NCc3ccccc3)c2C#N)cc1`, the half-maximal activity concentration (AC50) is 14.6 µM (active) with MYC, MYC (gene 4609); 9.92 µM (active) in [17]; 16.1 µM (active) in [1]; 20.9 µM (active) in test [8]; 16.3 µM (active) in test [11]; 21.2 µM (active) in [12]. For the same compound, the figures for the AC50 in test [14] and in test [16] were 7.58 µM (active) and 13.6 µM (active), respectively. The compound was classed as inactive in test [3], in [4], in [6], in test [7], in [9] and in [10]. The outcome was “inactive” in test [13]; “inactive” with TIMP1, TIMP1 (gene 7076); “inactive” in test [15]; “inactive” in test [18].
As to `Cc1c(C)c2c(c(C)c1O)CCC(C)(COc1ccc(CC3SC(=O)NC3=O)cc1)O2` (stereo not given), the outcome with MYC, MYC (gene 4609) is “inactive”; in test [17], “inactive”; in test [3] it was “inactive”; in [4], “inactive”; in test [6], “inactive”; in [7] it was “inactive”. For the same compound, the compound was classed as inactive in [8], in test [9], in [10], in test [13], in test [15] and in test [18]. Besides, the AC50 is 91.5 µM (active) in [1]; 77 µM (active) in test [2]; 24.7 µM (active) in test [11]; 93.4 µM (active) in test [12]; 12 µM (active) in test [14]; 27.1 µM (active) in [16].
